Sampled rows, rich in hits. Any-hit rate of the full collection: about 10%.
KB-3-1 tox: kills parental KB-3-1 adenocarcinoma cells; KB-3-1 viability, CellTiter-Glo ATP luminescence, 72 h; 1.4% of 400,000 active; Potency, µM (series often up to 46.1 µM), hits mostly cytotoxic; AID 1347075; note: % is set by controls: 0 for no effect and ±100 for the full control effect; nearly all actives have a fitted effect of over 60% in size
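KB-3-1 cells, DMEM (no phenol red) + 10% FBS; compound by pin transfer, 72 h, 37 °C. Readout: CellTiter-Glo luminescence after 10 min. Data normalized, curve-fitted.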
VP16 counter: Gal4-VP16 reporter inhibition counter-screen | Drosophila S2 Gal4-VP16 UAS-luciferase, luminescence, 20 h | Potency, µM (titrated, usually from 53.6 µM), for the others: at the top dose activity, negative = inhibition, hits mostly inhibitors | AID 2546 | 3.5% of 310,000 active;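 note: Gal4-VP16 expression switched on by copper sulfate through the metallothionein promoter; % is set by controls: 0 for no effect and ±100 for the full control effect; nearly all actives have a fitted effect of over 50% in size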
RORgamma inh: blocks mouse ROR gamma transcriptional activity | P51450 | 5.4% of 310,000 active | Drosophila S2 Gal4-RORgamma UAS-luciferase reporter, 20 h | Potency, µM (series often up to 53.6 µM), for the others: at the highest dose activity change, negative = inhibition, most hits filed as inhibitors; note: % is set by controls: 0 for no effect and ±100 for the full control effect; nearly all actives have a fitted effect of over 60% in size
Target sequence (P51450 whole entry, looked up, the tested form may be a part): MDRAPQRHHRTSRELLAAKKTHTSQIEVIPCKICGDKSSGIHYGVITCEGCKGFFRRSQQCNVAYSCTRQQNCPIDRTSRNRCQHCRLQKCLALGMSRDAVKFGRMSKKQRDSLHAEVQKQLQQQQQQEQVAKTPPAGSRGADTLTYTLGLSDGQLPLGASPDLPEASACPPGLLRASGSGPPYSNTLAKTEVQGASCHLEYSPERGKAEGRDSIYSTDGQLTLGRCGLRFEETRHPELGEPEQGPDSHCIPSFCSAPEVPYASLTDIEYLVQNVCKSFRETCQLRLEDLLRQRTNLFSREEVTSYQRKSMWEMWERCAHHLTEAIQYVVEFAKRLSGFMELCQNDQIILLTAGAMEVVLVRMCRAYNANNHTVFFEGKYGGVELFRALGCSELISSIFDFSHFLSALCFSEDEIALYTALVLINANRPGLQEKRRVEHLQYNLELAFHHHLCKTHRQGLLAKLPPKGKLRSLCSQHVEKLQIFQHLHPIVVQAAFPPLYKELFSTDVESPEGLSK
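ROR gamma transcriptional activity was tracked as Gal4-UAS luciferase output in stably transfected Drosophila Schneider cells, with compound added 1 hr before 700 uM copper sulfate induction and a 20 hr ambient-temperature incubation.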
MCF10A rerep: induces DNA re-replication in MCF 10a normal breast cells; Potency, µM (titrated, usually from 46.1 µM), for inactives: top-dose activity, positive = re-replication, usual class: activators; MCF 10A DNA re-replication, Hoechst nuclear intensity, 48 h; 2.9% of 350,000 active; note: % of control where 0% means no effect; nearly all actives have a fitted effect of over 50% in size
SW480 rerep: DNA re-replication induction in SW480 cells; 1.8% of 340,000 active; Potency, µM (series often up to 46.1 µM), without a hit: at the highest dose re-replication activation, usual class: activators; SW480 DNA re-replication, Hoechst DNA content imaging, 48 h; note: % of control where 0% means no effect; nearly all actives have a fitted effect of over 55% in size
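Per well, 250 cells were exposed to pinned compound for 48 hr. Nuclear DNA was visualised with Hoechst (40 min, 37 C) and total object intensity recorded by fluorescence scanning.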
KB-V1 MDR tox: KB-V1 MDR subline cytotoxicity. AID 1347076. Potency, µM (series often up to 46.1 µM), actives largely listed as cytotoxic. 3.4% of 400,000 active. KB-V1 MDR cells viability, CellTiter-Glo, 72 h; note: % is set by controls: 0 for no effect and ±100 for the full control effect; nearly all actives have a fitted effect of over 60% in size
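In this primary screen, KB-V1 cells overexpressing P-gp are incubated with library compounds (lowest to highest concentration) for 72 h at 37 degrees C before a luminescent ATP viability read.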
An asterisk follows results filed as active; i = inactive; ? = inconclusive; · = no result given; [ ] = another dose, or the depositor's remark. Calls come from the whole dose curve; as a rule, active = well fitted curve in the direction sought with a large enough effect; inconclusive = small, poorly fitted or top-dose-only effect, or another doubt; inactive = no such curve, though single readings can be large; an effect the other way counts as inactive or inconclusive. Potency is the fitted concentration of half-maximal effect.

SMILES | KB-3-1 tox | VP16 counter | RORgamma inh | MCF10A rerep | SW480 rerep | KB-V1 MDR tox
Cc1ccc(C(=O)N2C(CC(=O)Nc3ccc(Cl)cc3)C(=O)NC3CCCCC32)cc1 (centres undefined) | ? | -8% | -16% | 29% | 23µM* | ?
O=C(N/N=C/c1cn(CC(=O)N2CCOCC2)c2ccccc12)c1cccnc1 | i | 4% | 10% | 5% | -5% | i
CCOc1ccc(OCCn2c(=S)[nH]c3ccccc32)cc1 | i | 5µM* | 5µM* | 8% | -6% | i
O=C(N/N=C/c1ccccn1)c1cc([N+](=O)[O-])cc([N+](=O)[O-])c1 | i | 4.5µM* | 3.5µM* | 13% | ? | i
Cc1nc2ccccc2n1-c1ccccc1 | i | -12% | 0% | 1% | -5% | i
CCNC(=S)NNC(=O)c1cccnc1 | i | -5% | -2% | -7% | -10% | i
CCC(C)c1ccc(C(C)NC(=S)NC2CCCCC2)cc1 (centres undefined) | ? | 2µM* | 2.8µM* | ? | ? | ?
COc1ccccc1NC(=O)CSc1cn(CC(=O)N2CCCC2)c2ccccc12 | i | · | · | · | · | i
COc1ccccc1C(=O)NNC(=S)NC(=O)c1cc(OC)c(OC)c(OC)c1 | i | 18% | ? | ? | ? | i
COc1cc(NC(=O)c2cc(-c3cccc(Cl)c3)on2)c(OC)cc1Cl | i | · | · | · | · | i
C=CCN(c1ccccc1)S(=O)(=O)c1cccc(C(=O)NCC2CCCO2)c1 (centres undefined) | i | 8% | 6% | 5% | 2% | ?
CCn1cc(C(=O)O)c(=O)c2cc(F)c(N3CCN(C(=S)NC(=O)c4cccc(F)c4)CC3)cc21 | i | 3% | 2.8µM* | 25% | 1% | i
O=c1c2ccccc2nc(/C=C/c2cc(Br)ccc2O)n1CCO | ? | · | · | 15µM* | ? | ?
COc1ccc(C2=Nn3c(nnc3-c3ccccc3O)SC2)cc1OC | · | 14% | -25% | · | · | ·
CCOC(=S)SCC(=O)Nc1nc(-c2ccc(Br)cc2)cs1 | 5.2µM* | 6.3µM* | 5µM* | 8.2µM* | ? | 5.8µM*
Cc1cccc2sc(NC(=O)CN3C(=O)c4ccccc4C3=O)nc12 | i | ? | -30% | 5% | -70% | i
O=C1C2C3C=CC(C4CC34)C2C(=O)N1/N=C/c1ccc(-c2ccc([N+](=O)[O-])cc2)o1 (centres undefined) | i | -12% | 0% | -10% | ? | i
Cc1ccc(OCC(=O)N2N=C(c3ccncc3)CC2(O)C(F)(F)F)cc1C (centres undefined) | ? | -15% | 4µM* | ? | ? | i
CSc1ccccc1C(=O)Nc1ncc(C)s1 | i | 9% | -1% | -1% | -32% | i
O=C(c1ccc(Oc2ccc(C(F)(F)F)cn2)cc1)N1CCN(c2ccccc2)CC1 | ? | -1% | ? | 26% | -3% | 21µM*
Cc1cc(/C=N/NC(=O)c2cccs2)c(C)n1-c1cnccn1 | i | 15% | ? | 2% | 3% | i
CCC(=O)Nc1ccc(C(=O)Cn2ncc(Cl)c(Cl)c2=O)cc1 | ? | -11% | -39% | 3.7µM* | ? | ?
O=C(Nc1ccc(Cl)cc1)c1ccc(OCC2CCCO2)cc1 (centres undefined) | ? | 0% | 10% | 0% | -9% | 13µM*
CC1CC(C)(C)Nc2ccc(OC(=O)c3ccco3)cc21 (centres undefined) | ? | 2.5µM* | 5µM* | 15µM* | ? | ?
COC(=O)c1ccc(NC(=O)CCn2cnnn2)cc1 | i | · | · | · | · | i
SMILES | KB-3-1 tox | VP16 counter | RORgamma inh | MCF10A rerep | SW480 rerep | KB-V1 MDR tox
COc1ccc(C(CNC(=O)c2cc(S(=O)(=O)NCc3ccccc3)ccc2C)N2CCOCC2)cc1 (centres undefined) | i | · | · | 6% | -459% | i
CC(C)(C)OC(=O)Nc1ccccc1-n1nnnc1C(C(=O)c1ccc(F)cc1)N1CCN(c2ccccn2)CC1 (centres undefined) | i | · | · | · | · | i
C/C(CC(=O)Nc1cccc(Cl)c1Cl)=N\NC(=O)c1ccccc1Br | i | ? | ? | 12% | -10% | i
COc1ccccc1CNC(=O)C1CCN(S(=O)(=O)c2ccc3c(c2)CCCN3C(C)=O)CC1 | i | · | · | · | · | i
c1ccc2c(c1)c1cccc3ccc4cccc2c4c31 | i | 1% | 21% | 112% | -1% | i
CCOC(=O)CC1CCCCN1Cc1nc(-c2ccc(F)c(OC)c2)oc1C (centres undefined) | i | -13% | 3.5µM* | 14% | -4% | i
CCCCn1c(N)c(N(CC)C(=O)c2cnc(C)cn2)c(=O)[nH]c1=O | i | · | · | 5% | 3% | i
CCOC(=O)CN1CCc2c(C)nc3c(-c4ccc(OC)c(OC)c4)cnn3c21 | i | 0% | -34% | ? | ? | 8.2µM*
Cc1cccc(NC(=O)Cn2c(=O)n(Cc3nc(-c4ccccc4)no3)c(=O)c3ccccc32)c1 | i | · | · | · | · | i
Fc1ccc2nc(Nc3nc4cc5c(cc4s3)OCCO5)sc2c1 | ? | 13µM* | 11µM* | 15µM* | 20% | ?
Clc1nccnc1N/N=C/c1ccc(Br)cc1 | ? | ? | 4.5µM* | 2% | -14% | i
Cc1ccc(NC(=S)Nc2cccc3cnccc23)cc1C | ? | 3.2µM* | ? | -3% | -5% | ?
COc1ccc(NC(=O)Cc2ccc(C)cc2)cc1S(=O)(=O)N1CCCCC1 | i | · | · | -2% | -5% | ?
CCCn1c(NCc2ccco2)nc2c1c(=O)n(C)c(=O)n2C | ? | -20% | ? | 0% | -7% | 15µM*
CCn1c(C)cc(/C=C2\NC(=O)N(Cc3ccc(Cl)cc3)C2=O)c1C | i | 2% | 19% | ? | 14µM* | i
Cc1cccc2sc(NC(=O)CNS(=O)(=O)c3ccc(Br)s3)nc12 | i | -27% | 11µM* | ? | 2% | i
O=C(Nc1ccc(Cl)c(C(F)(F)F)c1)c1ccco1 | i | 24% | ? | ? | 15% | ?
N#C/C(=C/c1ccc(-c2cc([N+](=O)[O-])ccc2Cl)o1)C(N)=O | i | -5% | 18% | ? | ? | 12µM*
Cc1ccc(NC(=O)C2(C)Cc3ccccc3C(=O)O2)c(C)c1 (centres undefined) | i | · | · | · | · | ?

Screening results (PubChem)
